In PubChem BioAssay (Tox21):
Inconclusive results are not listed. The source made the active and inactive calls. Unless noted, calls come from the whole dose curve; as a rule, active = well fitted curve in the direction sought with a large enough effect in the repeat runs; inconclusive = weak or mixed curves; inactive = no such curve, though single readings can be large; an effect the other way counts as inactive or inconclusive.

Columns and labels:
[1] = qHTS assay to identify small molecule antagonists of the estrogen related receptor (ERR) signaling pathway from Tox21 library - cell viability counter screen (AID 1224834); note: nearly all actives have a fitted effect of over 30% in size
In short: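 Viability readout (CellTiter-Fluor fluorescence, 30 min at 37 C) multiplexed with the ERR assay; cells treated 17.5 h at 37 C with compounds delivered in DMSO.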

[2] = target: Luciferin 4-monooxygenase (Photinus pyralis) (UniProt P08659); test: qHTS assay to identify small molecule inhibitors of firefly luciferase (AID 1224835); note: series mostly up to about 120 µM; nearly all actives have a fitted effect of over 25% in size
In short: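 Inhibition of purified Photinus luciferase is measured by luminescence. Substrate levels (D-luciferin, ATP) sit at their KM values. Each compound is tested in a concentration series.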

[3] = qHTS assay to identify small molecule agonists of the constitutive androstane receptor (CAR) signaling pathway - cell viability counter screen (AID 1224836); note: series mostly up to about 92 µM; nearly all actives have a fitted effect of over 45% in size
In short: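 Counter screen multiplexed with the CAR reporter readout: HepG2 cells co-transfected with hCAR and the CYP2B6-2.2kb construct receive a 15-concentration compound series and 0.75 uM PK11195 (final), then CellTiter-Fluor fluorescence is read after 23 h.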

[4] = target: Nuclear receptor subfamily 1 group I member 3 (Homo sapiens) (UniProt Q14994); test: qHTS assay to identify small molecule antagonists of the constitutive androstane receptor (CAR) signaling pathway (AID 1224838);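 note: HepG2 cells stably expressing hCAR with CYP2B6 luciferase reporter stimulated by CITCO; nearly all actives have a fitted effect of over 40% in size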
In short: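 Quantitative HTS in double-stable HepG2-CYP2B6-hCAR cells. After 4 h plating, cells get compound (15 concentrations) and CITCO at 50 nM final, incubate 24 h at 37 C, then ONE-Glo luminescence is read.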

[5] = target: Nuclear receptor subfamily 1 group I member 3 (Homo sapiens) (UniProt Q14994); test: qHTS assay to identify small molecule agonists of the constitutive androstane receptor (CAR) signaling pathway (AID 1224839); note: series mostly up to about 92 µM; nearly all actives have a fitted effect of over 15% in size
In short: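 A 15-concentration quantitative screen uses HepG2 cells co-transfected stably with human CAR and CYP2B6-2.2kb reporter. Treatment lasts 24 h with 0.75 uM PK11195 final present; ONE-Glo luminescence is the signal.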

[6] = qHTS assay to identify small molecule antagonists of the estrogen related receptor signaling pathway with the pleiotropic PPARgamma coactivator (PGC) from Tox21 10K library - cell viability counter screen (AID 1224840; active = well fitted cell-killing curve with a large enough effect in the repeat runs, not every such curve was filed as active; note: nearly all actives have a fitted effect of over 40% in size)
In short: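 Compounds in DMSO, alongside positive and negative controls, were pinned onto PGC/ERR cells (2,000 per well). Exposure lasted 17.5 hours at 37 C, followed by a 30-minute CellTiter-Fluor incubation and fluorescence reading.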

[7] = qHTS assay to identify small molecule agonists of the hypoxia (HIF-1) signaling pathway - cell viability counter screen (AID 1224844; calls by dose curve; note: nearly all actives have a fitted effect of over 50% in size)
In short: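 Luminescent ATP content (CellTiter-Glo, 30 min, room temperature) served as the viability measure in HRE-bla ME-180 cells exposed to compounds for 17 hrs in low-serum medium (0.5% dialyzed FBS).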

[8] = qHTS assay to identify small molecule agonists of H2AX - cell viability counter screen (AID 1224847; calls by dose curve; note: top concentration of the series differs between compounds; nearly all actives have a fitted effect of over 30% in size)
In short: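 We seed wild-type CHO-K1 cells overnight, treat them for 3 hr at 37C with compounds in 15-concentration series, and quantify remaining viability by CellTiter-Glo luminescence.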

[9] = qHTS RealTime-Glo MT Cell Viability Assay in HepG2 cells - 24 hour (AID 1224867); note: nearly all actives have a fitted effect of over 50% in size
In short: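 Cell number in HepG2 cultures estimated from NanoLuc luminescence generated by metabolic reduction of a prosubstrate by living cells. The homogeneous, nonlytic format allowed repeated reads at 0, 8, 16, 24, 32 and 40 h of compound exposure.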

[10] = qHTS RealTime-Glo MT Cell Viability Assay in HEK293 cells - 32 hour (AID 1224868); note: top concentration of the series differs between compounds; nearly all actives have a fitted effect of over 50% in size
In short: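 Homogeneous bioluminescent viability format in HEK293 cells (600 cells/well). Following 5 h at 37 C/5% CO2, 23 nL compound was pintooled; the signal was measured repeatedly during 40 h incubation.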

[11] = A CellTox Green Cytotoxicity Assay to monitor cytotoxicity in HEK293 cells - 0 hour (AID 1224869); note: nearly all actives have a fitted effect of over 50% in size
In short: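 Each value comes from one timepoint of a single continuous run in which HEK293 cells with CellTox Green were exposed to compound for up to 40 h at 37 C, dye fluorescence rising with cell death.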

[12] = qHTS RealTime-Glo MT Cell Viability Assay in HepG2 cells - 40 hour (AID 1224870); note: nearly all actives have a fitted effect of over 50% in size
In short: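 Real-time viability: cells seeded at 600 per well together with NanoLuc and cell-permeant prosubstrate, compounds added after 5 h incubation. Luminescence tracked at 0, 8, 16, 24, 32 and 40 h of exposure.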

[13] = qHTS assay to identify small molecule agonists of the estrogen related receptor signaling pathway with the pleiotropic PPARgamma coactivator (PGC) from Tox21 10K library (AID 1224842); note: nearly all actives have a fitted effect of over 15% in size
In short: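 Luminescence from One-Glo (30 min, room temperature) measured after PGC/ERR cells had 18 h at 37 C with pinned compound (23 nL in DMSO). Cells had been seeded at 2,000 per well and pre-incubated 6 h.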

[14] = qHTS assay to identify small molecule agonists of H2AX (AID 1224845; active = well fitted activation curve with a large enough effect in the signal ratio in the repeat runs, not every such curve was filed as active; the % refers to the signal ratio)
In short: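 Phospho-H2AX Ser139 measured by HTRF (ex 320 nm; em 665 and 620 nm) after 24 hr antibody incubation. Compounds, 15 concentrations, 0.76% DMSO, were applied to CHO-K1 cells for 3hr at 37C before lysis.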

[15] = qHTS assay to identify small molecule agonists of the hypoxia (HIF-1) signaling pathway (AID 1224846; active = well fitted activation curve with a large enough effect in the signal ratio in the repeat runs, not every such curve was filed as active; the % refers to the signal ratio)
In short: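 Measured by blue/green FRET after loading CCF4-AM: beta-lactamase expressed from a hypoxia response element in ME-180 cells. Test agents were delivered in DMSO and left 17 hrs; cells had been plated 5 hrs earlier in low-serum (0.5% dialyzed FBS) medium.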

[16] = qHTS assay to identify small molecule antagonists of the estrogen related receptor (ERR) signaling pathway from Tox21 library (AID 1224848); note: nearly all actives have a fitted effect of over 50% in size
In short: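 Reading was by luminescence 30 min after ONE-Glo addition. Before that, ERR cells at 2,000 per well had rested 6 h at 37 C/5% CO2 and then received pin-tooled compounds in DMSO for 18 h at 37 C.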

[17] = qHTS assay to identify small molecule agonists of the estrogen related receptor (ERR) signaling pathway from Tox21 library (AID 1224849; calls by dose curve; note: nearly all actives have a fitted effect of over 15% in size)
In short: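 We plated ERR reporter cells, waited 6 h, added compounds in DMSO by pin tool and incubated them 18 h at 37 C. ONE-Glo was then added and luminescence read after 30 min.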

[18] = target: Thyrotropin receptor (Homo sapiens) (UniProt P16473); test: qHTS assay to identify small molecule agonists of the thyroid stimulating hormone receptor (TSHR) signaling pathway (AID 1224843; calls by dose curve; note: nearly all actives have a fitted effect of over 45% in size)
In short: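 HEK293 cells stably bearing the thyrotropin receptor were plated at 800 cells/well and challenged with compound (30 min, RT). Accumulated cAMP was quantified via cAMP-d2 competing for cryptate-tagged antibody.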

[19] = qHTS assay to identify small molecule antagonists of the constitutive androstane receptor (CAR) signaling pathway - cell viability counter screen (AID 1224837); note: series mostly up to about 92 µM; nearly all actives have a fitted effect of over 45% in size
In short: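 Fluorescence from CellTiter-Fluor served as the viability signal. Human hepatoma HepG2 cells stably bearing hCAR and CYP2B6-2.2kb received compound plus CITCO (50 nM final) for 23 hr.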

[20] = qHTS assay to identify small molecule antagonists of the estrogen related receptor signaling pathway with the pleiotropic PPARgamma coactivator (PGC) from Tox21 10K library (AID 1224841; call rule not given here)
In short: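 Compound exposure ran 18 hours at 37 C in PGC/ERR cells (2,000/well) that had first rested 6 hours in a 37 C/5% CO2 incubator. Luciferase activity was then detected with One-Glo after a 30-minute room-temperature step.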
% is set by controls: 0 for no effect and ±100 for the full control effect.

Chain of Luciferin 4-monooxygenase (Photinus pyralis) (P08659 whole entry, looked up): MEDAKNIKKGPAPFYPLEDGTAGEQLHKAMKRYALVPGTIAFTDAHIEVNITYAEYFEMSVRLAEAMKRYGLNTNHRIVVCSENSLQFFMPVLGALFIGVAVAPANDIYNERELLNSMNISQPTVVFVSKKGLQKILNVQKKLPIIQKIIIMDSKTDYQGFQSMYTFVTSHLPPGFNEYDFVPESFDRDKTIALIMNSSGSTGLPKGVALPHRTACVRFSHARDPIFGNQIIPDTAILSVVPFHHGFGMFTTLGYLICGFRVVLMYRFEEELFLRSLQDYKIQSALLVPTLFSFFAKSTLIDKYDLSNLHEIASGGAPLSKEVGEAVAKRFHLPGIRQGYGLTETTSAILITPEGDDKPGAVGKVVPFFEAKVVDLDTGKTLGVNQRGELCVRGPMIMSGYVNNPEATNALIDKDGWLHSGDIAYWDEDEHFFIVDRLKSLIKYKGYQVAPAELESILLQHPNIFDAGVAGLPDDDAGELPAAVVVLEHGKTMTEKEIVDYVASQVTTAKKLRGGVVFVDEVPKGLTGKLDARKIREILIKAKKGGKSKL
Chain of Nuclear receptor subfamily 1 group I member 3 (Homo sapiens) (Q14994 whole entry, looked up): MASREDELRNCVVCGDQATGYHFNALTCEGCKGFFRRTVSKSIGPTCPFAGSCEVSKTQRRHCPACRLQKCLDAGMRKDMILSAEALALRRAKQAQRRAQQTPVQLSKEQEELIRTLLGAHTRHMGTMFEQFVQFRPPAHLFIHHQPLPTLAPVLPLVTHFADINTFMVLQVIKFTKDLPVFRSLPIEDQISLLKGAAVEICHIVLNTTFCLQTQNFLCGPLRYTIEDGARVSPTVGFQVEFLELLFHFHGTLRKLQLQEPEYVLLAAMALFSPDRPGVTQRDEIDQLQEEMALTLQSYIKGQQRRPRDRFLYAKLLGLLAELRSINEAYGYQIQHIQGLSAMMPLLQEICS
Chain of Thyrotropin receptor (Homo sapiens) (P16473 whole entry, looked up): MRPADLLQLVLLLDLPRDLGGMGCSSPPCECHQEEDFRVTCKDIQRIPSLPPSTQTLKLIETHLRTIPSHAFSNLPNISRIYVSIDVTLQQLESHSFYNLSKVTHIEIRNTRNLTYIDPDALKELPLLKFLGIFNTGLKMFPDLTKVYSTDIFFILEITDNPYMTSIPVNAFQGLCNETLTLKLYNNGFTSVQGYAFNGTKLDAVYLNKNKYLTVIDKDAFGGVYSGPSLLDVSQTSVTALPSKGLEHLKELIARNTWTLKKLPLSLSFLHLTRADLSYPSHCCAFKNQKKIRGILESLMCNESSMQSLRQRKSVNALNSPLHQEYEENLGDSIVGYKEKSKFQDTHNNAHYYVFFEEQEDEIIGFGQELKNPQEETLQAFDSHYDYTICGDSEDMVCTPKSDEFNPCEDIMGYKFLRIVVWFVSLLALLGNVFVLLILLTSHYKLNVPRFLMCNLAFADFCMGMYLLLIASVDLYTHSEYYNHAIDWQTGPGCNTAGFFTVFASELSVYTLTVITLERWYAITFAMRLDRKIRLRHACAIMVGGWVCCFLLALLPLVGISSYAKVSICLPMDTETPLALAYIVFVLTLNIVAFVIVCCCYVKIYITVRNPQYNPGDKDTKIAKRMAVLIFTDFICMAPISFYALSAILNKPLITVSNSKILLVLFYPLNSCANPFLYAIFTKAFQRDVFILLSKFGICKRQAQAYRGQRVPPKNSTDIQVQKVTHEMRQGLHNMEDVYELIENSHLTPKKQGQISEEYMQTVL

CC1=NS(=O)(=O)c2cc(Cl)ccc2N1
inactive: Potency [1] | Potency [2] | outcome [3] | Potency [4] | Potency [5] | outcome [6] | Potency [7] | outcome [8] | outcome [9] | Potency [10] | outcome [11] | Potency [12]

CCCCN1C=CN(C)C1
inactive: viability change, negative = cytotoxic [1] 0.161% [at 19 µM] | activity change, negative = inhibition [2] -0.0434% [at 23.6 µM] | viability change, negative = cytotoxic [3] 5.36% [at 19 µM] | activity, negative = inhibition [4] 14.7% [at 19 µM] | activation [5] -0.414% [at 19 µM] | viability change, negative = cytotoxic [6] 1.46% [at 19 µM] | activation [13] 0.537% [at 19 µM] | activity change, negative = cytotoxicity [7] -14.8% [at 15.8 µM] | activation (H2AX phosphorylation) [14] -0.0666% [at 31.6 µM] | activation [15] -0.256% [at 15.8 µM] | activity change, negative = cytotoxicity [8] -1.83% [at 31.6 µM] | activity, negative = inhibition [16] 18.5% [at 19 µM] | activity change, positive = activation [17] 9.96% [at 19 µM] | activity change, negative = cytotoxicity [9] 3.12% [at 15.8 µM] | activity change, negative = cytotoxic [10] 8.51% [at 15.8 µM] | cytotoxicity [11] -3.75% [at 15.8 µM] | activity change, negative = cytotoxic [12] -0.384% [at 15.8 µM]

C=CN1CCCCCC1=O
inactive: Potency [1] | Potency [2] | outcome [3] | outcome [6] | Potency [18] | Potency [7] | Potency [14] | outcome [15] | outcome [8] | outcome [9] | Potency [10] | outcome [11] | Potency [12]

CCN[C@@H]1C[C@H](N)[C@@H](OC2OC(CN)=CCC2N)[C@H](O)[C@H]1O[C@H]1OC[C@](C)(O)[C@H](NC)[C@H]1O (stereo partly specified)
inactive: viability change, negative = cytotoxic [1] 5.78% [at 0.349 µM] | activity change, negative = inhibition [2] -1.17% [at 0.435 µM] | viability change, negative = cytotoxic [3] 2.22% [at 0.349 µM] | activity change, negative = cytotoxicity [19] 0.22% [at 0.349 µM] | viability change, negative = cytotoxic [6] -0.298% [at 0.349 µM] | activity change, negative = cytotoxicity [8] 4.57% [at 0.582 µM] | activity change, negative = cytotoxicity [9] 1.48% [at 0.29 µM] | activity change, negative = cytotoxic [10] 4.65% [at 0.29 µM] | cytotoxicity [11] 3.58% [at 0.29 µM] | activity change, negative = cytotoxic [12] 1.76% [at 0.29 µM]

CCNS(=O)(=O)c1ccc(C)cc1
inactive: Potency [1] | Potency [2] | outcome [3] | outcome [19] | outcome [6] | Potency [7] | Potency [14] | outcome [15] | outcome [8] | outcome [9] | Potency [10] | outcome [11] | Potency [12]

O=C(O)CNC(=O)c1ccc(CO)o1
inactive: Potency [1] | Potency [2] | outcome [3] | outcome [19] | outcome [6] | Potency [7] | outcome [15] | outcome [8] | outcome [9] | Potency [10] | outcome [11] | Potency [12]

CC[N+](C)(CC)CCOC(=O)C1c2ccccc2Oc2ccccc21
inactive: Potency [1] | Potency [2] | outcome [3] | outcome [19] | outcome [6] | Potency [14] | outcome [8] | outcome [9] | Potency [10] | outcome [11] | Potency [12]

CCCc1ncc(C[n+]2ccccc2C)c(N)n1
inactive: Potency [1] | Potency [2] | outcome [3] | outcome [19] | outcome [6] | Potency [7] | outcome [8] | outcome [9] | Potency [10] | outcome [11] | Potency [12]

NC(=O)Cc1cccc2ccccc12
inactive: Potency [1] | Potency [2] | outcome [3] | Potency [4] | Potency [5] | outcome [6] | Potency [18] | Potency [7] | outcome [15] | outcome [8] | outcome [9] | Potency [10] | outcome [11] | Potency [12]

c1ccc(Cc2ccccc2)cc1
inactive: Potency [1] | Potency [2] | outcome [3] | outcome [19] | outcome [6] | Potency [7] | Potency [14] | outcome [15] | outcome [8] | outcome [9] | Potency [10] | outcome [11] | Potency [12]

CC[N+](CC)(CC(=O)Nc1c(C)cccc1C)Cc1ccccc1 (tested in a mixture with another compound)
inactive: Potency [1] | Potency [2] | outcome [3] | outcome [19] | outcome [6] | Potency [7] | Potency [14] | outcome [15] | outcome [8] | outcome [9] | Potency [10] | outcome [11] | Potency [12]

O=C(O)CCSCCC(=O)O
inactive: Potency [1] | Potency [2] | outcome [3] | Potency [4] | Potency [5] | outcome [6] | Potency [7] | outcome [15] | outcome [8] | outcome [9] | Potency [10] | outcome [11] | Potency [12]

C[N+]1(C)CCCC(OC(=O)C(O)(c2ccccc2)c2ccccc2)C1 (stereo unspecified)
inactive: Potency [1] | Potency [2] | outcome [3] | outcome [19] | outcome [6] | Potency [7] | Potency [14] | outcome [8] | Potency [16] | outcome [17] | outcome [9] | Potency [10] | outcome [11] | Potency [12]

CC1=CC(=O)[C@H]2C[C@@H]1C2(C)C
inactive: Potency [1] | Potency [2] | outcome [3] | outcome [19] | outcome [6] | Potency [7] | Potency [14] | outcome [15] | outcome [8] | outcome [9] | Potency [10] | outcome [11] | Potency [12]

CC(C)(C#N)Nc1nc(Cl)nc(NC2CC2)n1
inactive: Potency [1] | Potency [2] | outcome [3] | Potency [4] | Potency [5] | outcome [6] | Potency [7] | Potency [14] | outcome [15] | outcome [8] | outcome [9] | Potency [10] | outcome [11] | Potency [12]

CCN[C@H]1C[C@H](C)S(=O)(=O)c2sc(S(N)(=O)=O)cc21
inactive: Potency [1] | Potency [2] | outcome [3] | Potency [5] | outcome [6] | Potency [18] | outcome [8] | outcome [9] | Potency [10] | outcome [11] | Potency [12]

O=C(CO)[C@@H](O)[C@H](O)[C@@H](O)CO
inactive: Potency [1] | Potency [2] | outcome [3] | Potency [4] | Potency [5] | outcome [6] | Potency [20] | Potency [13] | Potency [14] | outcome [15] | outcome [8] | Potency [16] | outcome [17] | outcome [9] | Potency [10] | outcome [11] | Potency [12]
